The assay is described as follows: chemical genetic growth profiling, strain panel (AID 1159580).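 Further: tested at 20 µM; growth read once vehicle control cultures reached saturation at 30 °C; 1 = growth at the plate median or of vehicle wells.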 Conditions: S. cerevisiae deletion strains, growth OD.

The structures appear in SMILES notation. Screen size: about 5,500 compounds; about 2,000 (36%) were called active. About 18% were inconclusive and are not listed. This is one part of the list. A number with no mark means an inactive call. No stated cut-off is given here; in the data, active means normalized growth mostly below about 0.91 (no sharp cut-off); inconclusive means no clear call, values can overlap the other calls; inactive means mostly above about 0.92.

Consider `O=C1c2ccccc2C(=O)C1c1ccc(Br)cc1`, for which the normalized growth was 0.851 (active) (locus YHR030C, strain SLT2, stronger effect = lower value); 0.816 (active) (locus YHR079C, strain IRE1, stronger effect = lower value); 0.888 (locus YJL095W, strain BCK1, stronger effect = lower value); 0.823 (active) (locus YJR066W, strain TOR1, stronger effect = lower value); 0.717 (active) (locus YLR113W, strain HOG1, stronger effect = lower value); 0.818 (active) (locus YNL183C, strain NPR1, stronger effect = lower value). The normalized growth is 0.853 (active) (locus YOR231W, strain MKK1, stronger effect = lower value) and 0.712 (active) (locus YPL256C, strain CLN2, stronger effect = lower value).
